According to PubChem BioAssay (Tox21):
Values joined by “and” are separate entries in the source; they are usually repeats but may differ in a detail not shown here. Equal entries are not always repeated. Results filed as inconclusive are left out. Where a call stands in place of a potency, no number is given. More than one record can exist for a structure, and the calls need not agree. Active and inactive are the calls of the source. Calls come from the whole dose curve; as a rule, active = well fitted cell-killing curve with a large enough effect in the repeat runs; inconclusive = weak or mixed curves, or effect the other way; inactive = no such curve, though single readings can be large or run the other way.

Assay: qHTS assay to identify small molecule antagonists of the sonic hedgehog signaling (Shh) pathway - cell viability counter screen (AID 1259367); note: nearly all actives have a fitted effect of over 55% in size
Conditions: NIH/3T3 Gli1-Luc viability, CellTiter-Fluor, 24 h; series mostly up to 92.4 µM
Source text: National Center for Advancing Translational Sciences [NCATS]
NIH Chemical Genomics Center [NCGC]
U.S. Environmental Protection Agency [EPA]
National Institutes of Environmental Health Sciences [NIEHS]
National Toxicology Program [NTP]
U.S. Food and Drug Administration [FDA]
The sonic hedgehog (Shh) pathway is essential for normal embryonic development. Dysregulation of the Shh pathway can cause severe developmental defects in organs. Therefore chemicals that interfere with the pathway are potential developmental toxicants. A cell line designated 3T3Gli1-Luc (DMB/OARSA/CFSAN/FDA, Laurel, MD), a NIH/3T3 derived clone containing stably integrated Gli1-Luc reporter is used to detect chemical interference of the Shh pathway, by changes in the expression of the firefly Luc gene under the control of the Gli1 transcriptional response element. This cell line was used to screen Tox21 libraries for identifying and prioritizing the potential developmental toxicants that interfere Shh pathway. Conditioned medium-stimulated mode was used to screen for chemicals inhibiting Shh signaling. The cytotoxicity of the compounds was tested in parallel by measuring the cell viability using CellTiter-Fluor assay system (Promega, Madison, WI) in the same wells.
Tox21 Assay Protocol Summary:
3T3 Gli1-Luc cells were dispensed at 2,000 per well in 5uL of culture medium into white solid bottom 1536-well plates (Greiner Bio-One, Monroe, NC) using a Multidrop Combi (Thermo Scientific, Waltham, MA) dispenser. The assay plates were incubated at 37 C and 5% CO2 for 4hr, and then 23nL of compounds dissolved in DMSO and positive control were transferred using a Pintool station (Wako, San Diego, CA). The compound transfer was followed by the addition of 1ul conditioned medium or assay buffer using two separate tips of Flying Reagent Dispenser (FRD, Aurora Discovery, San Diego, CA). The assay plates were incubated at 37C and 5% CO2 for 24hr. For viability read, after 23hr of compound treatment, 1uL of CellTiter-Fluor reagent (Promega Corporation, Madison, WI) was added to each well of the assay plates using Flying Reagent Dispenser (FRD, Aurora Discovery, San Diego, CA) and incubated the assay plates at 37C for 1hr. The fluorescence signal was quantified using a ViewLux plate reader (Perkin Elmer, Shelton, CT).
Potency is the fitted concentration of half-maximal effect.

SMILES	Potency	viability change, negative = cytotoxic
CCc1oc2ccccc2c1C(=O)c1cc(I)c(O)c(I)c1	inactive	–
CC(=O)[C@H]1CC[C@H]2[C@@H]3CCC4=CC(=O)CC[C@]4(C)[C@H]3CC[C@]12C	inactive	–
Oc1c(I)cc(Cl)c2cccnc12	inactive	–
C=CCn1c(=O)n(CC=C)c(=O)n(CC=C)c1=O	inactive	–
Cc1cc(-c2ccc(N=Nc3cc(S(=O)(=O)O)c4ccccc4c3N)c(C)c2)ccc1N=Nc1cc(S(=O)(=O)O)c2ccccc2c1N	inactive	–
O=C(O)Cc1ccc2c(c1)C(=O)c1ccccc1CO2	inactive	–
Cc1c(C)c([N+](=O)[O-])c(C(C)(C)C)c([N+](=O)[O-])c1C	inactive	–
CC1(C)[C@@H](O)CC[C@]2(C)[C@H]3C(=O)C=C4[C@@H]5C[C@@](C)(C(=O)O)CC[C@]5(C)CC[C@@]4(C)[C@]3(C)CC[C@@H]12	inactive	–
Cc1nc(-c2ccc(Cl)cc2)oc1COC(C)(C)C(=O)O	inactive	–
COc1cc(C)ccc1O	inactive	–
Cl[Si](Cl)(c1ccccc1)c1ccccc1	inactive	–
CC(C)Cn1cnc2c(N)nc3ccccc3c21	–	4.21% [at 19 µM] (inactive)
CCCC(=O)OCOC(=O)C1=C(C)NC(C)=C(C(=O)OC)C1c1cccc(Cl)c1Cl (stereo not given)	inactive	–
Clc1nnc(Cl)c2ccccc12	inactive	–
S=C([S-])NCCNC(=S)[S-].S=C([S-])NCCNC(=S)[S-].[Mn+2].[Zn+2]	inactive	–
C#Cc1ccc(-c2ccccc2F)cc1	inactive	–
CCCCOC(=O)CO	inactive	–
CCCCCCCCCCOC(=O)c1ccccc1C(=O)OCCCCCCCC	inactive	–
CN(C)CCN1CCN(c2cccc(Cl)c2)C1=O	inactive	–
CCCCC(CC)COC(=O)CCCCC(=O)OCc1ccccc1 (stereo not given)	inactive	–

SMILES	Potency	viability change, negative = cytotoxic
C=CCCC(=O)/C=C/C1C(C)=CCCC1(C)C (stereo not given)	inactive	–
Cc1c2ccccc2c(C)c2c1ccc1ccccc12	inactive and 61.1 µM (active)	–
CN(C)C(=O)COC(=O)Cc1ccc(OC(=O)c2ccc(N=C(N)N)cc2)cc1	inactive	–
CCC(C)[O-].CCC(C)[O-].CCOC(=O)/C=C(/C)[O-].[Al+3]	inactive	–
C[Si](Cl)(c1ccccc1)c1ccccc1	inactive	–
CC1(C)CC(O)CC(C)(C)N1	inactive	–
c1cnccn1	inactive	–
Cc1c(F)c(N2CCNC(C)C2)cc2c1c(=O)c(C(=O)O)cn2C1CC1 (stereo not given)	inactive	–
O=c1oc2cc(O)ccc2c2oc3cc(O)ccc3c12	inactive	–
O=C(O)c1cc(-c2ccc(F)cc2F)ccc1O	inactive	–
CCCC1CCC(=O)CC1	inactive	–
CN1CCN2c3ccccc3Cc3ccccc3C2C1 (stereo not given)	inactive	–
OC1CCCc2ccccc21 (stereo not given)	inactive	–
Cc1cccc(C(=O)O)c1O	inactive	–
Clc1sc(Cl)c(Cl)c1Cl	inactive	–
COC(=O)C1=C(C)NC(C)=C(C(=O)OCCN2CCN(C(c3ccccc3)c3ccccc3)CC2)C1c1cccc([N+](=O)[O-])c1 (stereo not given)	inactive	–
CC(C)NC[C@@H](O)COc1ccc(CC(N)=O)cc1	inactive	–
CC[N+](CC)(CC)CCOC(=O)C(C1CCCC1)C1CCCC1	inactive	–
Cc1cc(C(C#N)c2ccc(Cl)cc2)c(Cl)cc1NC(=O)c1cc(I)cc(I)c1O (stereo not given)	inactive	–
COc1cc(/C=C/c2ccccc2)oc(=O)c1	inactive	–
